Results: PubChem BioAssay (NCI)
About 83,000 compounds went through this panel and 20% of them were active in at least one assay; those are over-represented in the sample as a whole.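 Step 1: grow cells in 96-well plates. Step 2: add test compound at a single concentration. Step 3: incubate 48 h. Step 4: record percent growth.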 Unmarked numbers belong to inactive results. The source made the active and inactive calls. How the source made its calls: active means growth percent below 10; inactive means the rest.

What was measured:
Experiment in all cases: NCI-60 one-dose screen, 48 h (100 = growth as untreated, 0 = no growth, -100 = all killed)
[1] = test system: DU-145 prostate; settings: 10 µM unless noted
[2] = test system: K-562 leukemia; settings: 10 µM unless noted
[3] = test system: MALME-3M melanoma; settings: 10 µM unless noted
[4] = test system: MDA-MB-231 breast; settings: 10 µM unless noted
[5] = test system: RXF 393 renal; settings: 10 µM unless noted
[6] = test system: SF-268 CNS; settings: 10 µM unless noted
[7] = test system: SF-295 CNS; settings: 10 µM unless noted
[8] = test system: SF-539 CNS; settings: 10 µM unless noted
[9] = test system: UACC-257 melanoma; settings: 10 µM
[10] = test system: M14 melanoma; settings: 10 µM unless noted

Row | SMILES | growth [1] | growth [2] | growth [3] | growth [4] | growth [5] | growth [6] | growth [7] | growth [8] | growth [9] | growth [10]
1 | Nc1c(C(=O)c2ccc(F)cc2)sc2nc3c(cc12)CCCC3 | 77.9% | 25.8% | 31.7% | 85.7% | 56% | 87.4% | 72.6% | 95.3% | 95% | 71%
2 | COc1ccc(C(=O)/C=C/c2cc(C(=O)c3cc(OC)c(OC)c(OC)c3)ccc2OC)cc1 | 79.3% | 12.8% | 77.9% | 51.8% | 73% | 59.2% | 98.1% | 55% | 68% | 64.7%
3 | COc1ccc(/C=C/C(=O)c2cc(OC)c(OC)c(OC)c2)cc1OCc1cn(Cc2ccc(F)cc2)nn1 | 59.3% | 7.36% (active) | 92.1% | 81.8% | 72.2% | 79.3% | 68.4% | 6.59% (active) | 98.3% | 87.7%
4 | CC(C)CCN(CCCNc1c2c(nc3ccccc13)CCCC2)CCC(C)C | 86.3% | 31.4% | 84.9% | 24.5% | 81.9% | 89.4% | 80.1% | 88.2% | 94.5% | 35.9%
5 | COc1cc(NC(=O)c2cc3ccccc3nc2Nc2ccc(F)cc2)cc(OC)c1OC | 69.8% | 37.3% | 66.7% | 51.2% | 50.6% | 50.9% | 39.5% | 40.5% | 27.6% | 30.2%
6 | COc1ccc(-c2nc3sccn3c2-c2ccnc(NCCCNS(=O)(=O)c3ccc(C)cc3)n2)cc1 | 34.1% | 19.9% | 54.7% | 23.5% | 34.6% | 38.1% | 21.4% | 56.9% | 40% | 23.2%
7 | Cc1ccc(OCCn2c(C)nn(-c3ccc(Cl)cc3)c2=O)cc1 | 135% | 107% | 99.8% | 103% | 125% | 117% | 98.9% | 110% | 104% | 102%
8 | O=C(Nc1ccc(Cl)cc1)c1cc(-c2ccc(F)cc2)c2sc(=O)[nH]c2n1 | 24.2% | 10.6% | 4.01% (active) | 5.74% (active) | 5.27% (active) | 23.6% | 9.57% (active) | -4.01% (active) | -8.82% (active) | 13.9%
9 | COc1ccc(/C=C/c2nc(N3CCOCC3)c3cc(F)c(F)cc3n2)cc1OC | 53.5% | 16.4% | 42.3% | 55.4% | 48.6% | 53.5% | 19.3% | 56.8% | 20.5% | 28%
10 | O=C(COc1ccccc1)N1N=C(c2ccc(Cl)cc2)CC1c1c[nH]c2ccccc12 (stereo not given) | 92% | 71.2% | 74.1% | 47.7% | 103% | 71.9% | 92.1% | 87.1% | 89.1% | 83.1%
11 | Nc1c(C(=O)Nc2c(Cl)cccc2Cl)sc2nc3c(cc12)CCCCC3 | 70.4% | 24.1% | 61.5% | 63.4% | 3.29% (active) | 60.5% | 54.4% | 38.2% | 50.7% | 43.8%
12 | O=C(c1ccncc1)N1N=C(c2ccc(Cl)cc2)CC1c1c[nH]c2ccccc12 (stereo not given) | 102% | 88.3% | 96.7% | 71.3% | 112% | 94.2% | 97% | 97% | 95.9% | 95.3%
13 | O=C(O)Cc1ccc2c(c1)Cc1cccnc1O2 | 107% | 114% | 98.5% | 111% | 91.2% | 103% | 108% | 99.7% | 106% | 103%
14 | COc1ccc(/C=C2\CCCC3=C2NC(C)=NC3c2ccc(OC)c(OC)c2)cc1OC (stereo not given) | 7.29% (active) | 5.92% (active) | -0.933% (active) | 7.16% (active) | -16.6% (active) | 20% | 3.05% (active) | 17.1% | 20.2% | -42.1% (active)
15 | COc1cccc(NC(=O)c2sc3nc4c(cc3c2N)CCCC4)c1 | 13% | 12.2% | 17% | 51.9% | 7.62% (active) | 49.5% | 35.4% | -12.8% (active) | 64.5% | 16.6%
16 | CC(C(=O)n1cc(-c2ccccc2)c(-c2ccccc2)c1)c1ccccc1 (stereo not given) | 113% | 104% | 108% | 108% | 112% | 118% | 91.9% | 104% | 95.3% | 108%
17 | COc1cc(Cn2c(-c3nonc3N)nc3ccccc32)ccc1C | 13.8% | 10.4% | 80.7% | 22.3% | -8.35% (active) | 40.3% | 26% | -32.8% (active) | 65.2% | 14%
18 | COc1cc(OC)c(C(=O)/C=C/c2ccc(C#N)cc2)c(OC)c1 | 18.3% | 9.68% (active) | 44.2% | 22.2% | 15.9% | 21% | 8.32% (active) | 2.95% (active) | 30.8% | 1.79% (active)
19 | CCC1CCc2nc3sc(C(=O)Nc4ccccc4C)c(N)c3cc2C1 (stereo not given) | 22.7% | 24.1% | 28.3% | 66.6% | 26.1% | 49.9% | 15.3% | 23.9% | 54.2% | 19.8%
20 | O=c1c2cccc3c(Nc4ccc(F)cc4)ccc(c32)c2nc3ccccc3n12 | 95.5% | 89.5% | 94.1% | 70.9% | 98% | 95.3% | 109% | 83.8% | 86.2% | 96.7%
21 | Nc1c(C(=O)Nc2cccc(C(F)(F)F)c2)sc2nc3c(cc12)CCCCC3 | 44.1% | 36.9% | -20.4% (active) | -29.5% (active) | -20.7% (active) | 25.8% | 11.7% | -63.3% (active) | 18.6% | 49.6%
22 | CCC1=C[C@@H]2CN(C1)Cc1c([nH]c3ccccc13)[C@@](C(=O)OC)(c1cc3c(cc1OC)N(C=O)[C@H]1[C@@](O)(C(=O)OC)[C@H](OC(C)=O)[C@]4(CC)[C@@H]5C[C@@H]5CN5CC[C@]31[C@@H]54)C2 | -9.76% (active) | 9.35% (active) | 40.4% | -24% (active) | 40.7% | 16.1% | -32.8% (active) | -18.1% (active) | 52.5% | 3.92% (active)
23 | O=S(=O)(c1ccccc1)n1ccc(-c2ccc3c(c2)CCO3)n1 | 95% | 56.1% | 94% | 82.9% | 82.9% | 92.7% | 83.3% | 86.7% | 79.9% | 101%
24 | COc1ccc(NC(=O)CSc2nc3ccccc3c(=O)n2-c2ccccc2C(F)(F)F)c(OC)c1OC | 105% | 94.5% | 106% | 89% | 108% | 100% | 94.2% | 94.7% | 100% | 97.5%
25 | COc1cc(C(=O)/C=C/c2cc(C(=O)c3cc(OC)c(OC)c(OC)c3)ccc2OC)ccc1N | 26.7% | 4.22% (active) | -36.1% (active) | 23.1% | -32.5% (active) | -28.1% (active) | 9.88% (active) | -53.2% (active) | -11.9% (active) | -52.9% (active)
26 | CN(C)c1ccc(/C=C\N=Nc2ccc(Br)cc2)cc1 | 45.8% | 16.7% | 86.5% | 49.6% | 108% | 52.7% | 29.1% | 5.55% (active) | 87.5% | 41.4%
27 | COc1cc2nc(Cl)nc(NCCO)c2cc1OC | 112% | 105% | 94.4% | 109% | 107% | 110% | 103% | 96.1% | 98.6% | 110%
